ERp5 inh: ERp5 (human) disulfide isomerase inhibition; 0.05% of 350,000 active; Q15084; inhibition, % at 9.99 µM; ERp5 insulin aggregation, absorbance 650 nm, 90 min; AID 651711;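 active means mean replicate inhibition above about 25%, with every replicate also reaching it, limit read from the data, passing the limit was not always enough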
Target sequence (Q15084 whole entry, looked up): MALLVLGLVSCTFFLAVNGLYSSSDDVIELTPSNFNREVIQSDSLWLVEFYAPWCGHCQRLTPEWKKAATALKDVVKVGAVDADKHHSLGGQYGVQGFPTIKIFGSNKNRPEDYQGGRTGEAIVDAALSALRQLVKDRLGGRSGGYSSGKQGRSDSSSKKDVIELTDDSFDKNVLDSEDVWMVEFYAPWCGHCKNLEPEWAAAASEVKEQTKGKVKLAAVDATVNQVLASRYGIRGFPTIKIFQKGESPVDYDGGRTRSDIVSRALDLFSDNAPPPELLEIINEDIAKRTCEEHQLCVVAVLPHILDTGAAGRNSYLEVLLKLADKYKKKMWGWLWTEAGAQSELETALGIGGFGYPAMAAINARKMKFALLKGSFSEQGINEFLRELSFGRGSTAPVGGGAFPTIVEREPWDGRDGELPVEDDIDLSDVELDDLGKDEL
PglD DTNB: blocks C. jejuni PglD acetyltransferase activity; inhibition, % at 12.5 µM; 0.098% of 360,000 active; AID 602405; purified PglD enzyme, DTNB colorimetric CoA detection; in the data active means inhibition above about 16%, passing the limit was not always enough
PDI inh: blocks human protein disulfide isomerase activity; PDI insulin aggregation turbidity, A650, 90 min; inhibition, % at 10 µM; 0.052% of 350,000 active; AID 588391;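 active means mean inhibition across replicates of 30% or more, whatever share of single replicates reach that level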
ALR H2O2 inh: blocks human ALR sulfhydryl oxidase activity | P55789 | purified ALR, DTT oxidation, H2O2 HRP-luminol luminescence | inhibition, % (no concentration beside the values) | 3.8% of 290,000 active;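 active means mean replicate inhibition above about 79%, with every replicate also reaching it, limit read from the data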
Target sequence (P55789 whole entry, looked up): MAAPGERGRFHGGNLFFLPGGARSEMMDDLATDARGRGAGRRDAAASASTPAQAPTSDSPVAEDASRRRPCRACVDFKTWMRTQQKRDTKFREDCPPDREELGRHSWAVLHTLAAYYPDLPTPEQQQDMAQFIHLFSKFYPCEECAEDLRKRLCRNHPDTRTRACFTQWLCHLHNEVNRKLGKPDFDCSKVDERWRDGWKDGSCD
NRP1-CendR mod: NRP-1/CendR interaction modulation; O14786; FAM-RPARPAR peptide binding to NRP-1, fluorescence polarization; inhibition, % at 25 µM; 0.85% of 360,000 active;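 active means inhibition or corrected inhibition above about 18%, plus a signal ratio from 0.5 to 1.5, limit read from the data, passing the limit was not always enough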
ARNT-TACC3 inh: ARNT/TACC3 interaction disruption; 0.66% of 390,000 active; inhibition, % at 9.99 µM; Q9Y6A5; AlphaScreen His-ARNT PAS-B/GST-TACC3 binding, luminescence; TACC3 fragment carries E629A point mutation;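 active means mean inhibition of replicates at least 50% and at least half of replicates each reaching 50%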
AlphaScreen ctr: AlphaScreen artifact in ARNT/TACC3 counter-screen | shares compounds with ARNT-TACC3 inh | His-ARNT PASB-GST AlphaScreen artifact counter-screen, luminescence | AC50, µM (top dose mostly 68 µM) | 50% of 1,200 active;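 active means every separate test run was called active for a drop in luminescence, with AC50 within twice the top valid dose, actives reach about 71 µM in these data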
A number is an active result; . = inactive; / = not tested or not shown; + = active, no number. Shown is part of a subset that was picked to be rich in hits.

SMILES | ERp5 inh | PglD DTNB | PDI inh | ALR H2O2 inh | NRP1-CendR mod | ARNT-TACC3 inh | AlphaScreen ctr
COc1ccc(NC(=O)Nc2ccc3c(c2)CC(=O)N([C@@H](C)CO)C[C@H](C)[C@@H](CN(C)C(=O)Nc2cccc4ccccc24)O3)cc1 | / | . | / | / | / | . | /
CN1/C(=C/c2cccc[n+]2C)Sc2ccccc21 | . | . | . | . | . | . | /
O=C(Nc1ccc(NC(=O)c2ccccc2Cl)cc1)c1cccnc1 | . | . | . | . | . | . | /
CCc1ccc2c(c1)C1(NN=C(c3ccc(C)cc3)S1)C(=O)N2 (centres undefined) | / | . | . | . | . | 61 | 2.8µM
C[C@@H]1CN([C@H](C)CO)C(=O)c2cc(NC(=O)CCC(F)(F)F)ccc2O[C@H]1CN(C)S(=O)(=O)c1cn(C)cn1 | . | . | / | / | / | . | /
O=C(NC[C@@H]1[C@H](c2ccccc2)[C@H](CO)N1Cc1ccccn1)C1CCC1 | / | . | / | / | / | 59.9 | .
Nc1cc(=O)nc(SCC(=O)N2CCN(c3ccccc3)CC2)n1-c1ccccc1 | . | . | . | . | . | . | /
COc1ccc(C2C=C(c3ccc(Br)s3)Nc3ncnn32)cc1OC (centres undefined) | / | / | / | . | / | / | /
CO[C@@H]1CN(C)C(=O)c2cc(NS(=O)(=O)c3ccccc3C)ccc2OC[C@H](C)N(C)C[C@@H]1C | . | . | / | / | / | . | /
Cc1ccccc1CNc1nc(-c2ccccn2)nnc1-c1ccccc1 | / | / | / | / | / | / | 3.1µM
CC(C)c1ccc(O)c(NC(=O)c2ncn[nH]2)c1 | . | . | . | . | . | 31 | .
O=C(Nc1ccc(Cl)c(Cl)c1)N[C@@H]1CC[C@H](CCNC(=O)c2ccc(F)cc2)O[C@H]1CO | . | . | / | / | / | . | /
CCOc1cc(/C=N/NC(=O)c2ccc(NC(=O)C3CC3)cc2)ccc1O | . | . | . | . | . | . | /
COc1ccc(OC)c(/C=N/NC(=O)CCN2CCN(C(c3ccccc3)c3ccccc3)CC2)c1 | / | / | . | . | . | . | /
CC(=O)NC(=S)Nc1ccc(NC(=S)NC(=O)c2cccs2)cc1 | . | . | . | . | . | . | /
O=C(C[C@@H]1CC[C@@H]2[C@H](COC[C@H](O)CN2Cc2ccc(F)cc2)O1)N1CCc2ccccc2C1 | . | . | / | / | / | . | /
O=C(Nc1ncc2ccccc2n1)c1cc(-c2ccccc2)on1 | / | / | / | / | / | / | .
Cc1cc(C)n2nc(-c3cccc(Br)c3)cc2n1 | . | . | . | . | . | 51 | .
COc1ccc(-n2c(SCC(N)=O)nc3sc4c(c3c2=O)CCN(C)C4)cc1 | / | . | . | . | . | . | /
OC[C@@H]1[C@H](c2ccc(C#Cc3ccccc3)cc2)[C@H]2CN(Cc3cncnc3)CCCCN12 | . | . | / | / | / | . | /
Cc1ccccc1CNC(=O)c1cc(-c2ccccc2)on1 | / | / | / | / | / | / | .
C[C@H](CO)N1C[C@H](C)[C@H](CN(C)S(=O)(=O)c2ccc(Cl)cc2)OCCCC[C@H](C)Oc2ccc(NS(=O)(=O)c3ccccc3)cc2C1=O | . | . | / | / | / | . | /
CC(C)NC(=O)N(C)C[C@H]1OCCCC[C@H](C)Oc2ccc(NC(=O)Nc3ccccc3)cc2C(=O)N([C@H](C)CO)C[C@@H]1C | . | . | / | / | / | 108 | .
N/C(=N\NS(=O)(=O)c1ccccc1Cl)c1ccccn1 | . | / | . | 83 | . | 55 | .
COc1ccccc1Nc1nc(NCCCCO)nc(N2CCCC2)n1 | . | . | . | . | . | . | /
SMILES | ERp5 inh | PglD DTNB | PDI inh | ALR H2O2 inh | NRP1-CendR mod | ARNT-TACC3 inh | AlphaScreen ctr
O=C1CC(c2ccccc2)Oc2cc(O)cc(O)c21 (centres undefined) | . | . | / | . | . | . | /
COCCN=c1scc(-c2ccco2)n1/N=C/c1ccc(O)c(O)c1O | . | . | . | 99.2 | . | 54.9 | 33.5µM
C[C@H](O)C#Cc1ccc([C@@H]2[C@H](CO)N3CCCCN(C(=O)c4cccc(F)c4)C[C@@H]23)cc1 | . | . | / | / | / | . | /
O=C(Nc1ccc(F)cc1)N1CCOCC1 | / | . | . | . | . | / | /
O=C(NCC1CC1)c1cc(-c2ccccc2)on1 | / | / | / | / | / | / | .
CCOC(=O)c1cnc(Nc2nc3ccccc3o2)nc1CN1CCN(C)CC1 | / | . | . | / | . | 55 | 41µM
CCn1c(CC(=O)Nc2ccc(Cl)c(Cl)c2)nnc1SCc1ccc(Cl)cc1 | / | / | . | . | . | . | /
c1ccc(-c2cnnc(-c3ccccn3)n2)cc1 | / | . | . | . | . | 57.1 | 26.3µM
CC1=NN(c2ccccc2C)C(=O)C1 | . | . | . | / | . | + | .
COc1ccc(NC(=O)Nc2ccc3c(c2)C(=O)N([C@H](C)CO)C[C@@H](C)[C@H](CN(C)Cc2ccccc2)OCCCC[C@@H](C)O3)cc1 | . | . | / | / | / | . | /
O=C(O)c1ccc(C2CCCCC2)cn1 | / | . | . | . | . | 63.3 | .
O=C(CC1CC1)Nc1ccc2c(c1)[C@H]1C[C@H](CC(=O)NC3CCCC3)O[C@H](CO)[C@H]1O2 | . | . | / | / | / | / | /
COc1ccc(S(=O)(=O)Nc2ccc3c(c2)C(=O)N([C@@H](C)CO)C[C@@H](C)[C@@H](CN(C)S(=O)(=O)c2cn(C)cn2)OCCCC[C@@H](C)O3)cc1 | . | . | / | / | / | . | /
COCC(=O)N1CCC2(CC1)CN(C(=O)Nc1ccccc1F)[C@H](CO)c1[nH]c3cc(OC)ccc3c12 | . | / | / | / | / | / | /
Cc1ccc(-c2nc(C)sc2CC(=O)NCc2ccco2)cc1 | / | . | . | / | . | + | .
CCOc1cccc(/C=N/NC(=O)c2cc(-c3cccn3C)n[nH]2)c1O | . | / | . | . | . | 51 | .
O=C(C[C@@H]1C[C@H]2c3cc(NS(=O)(=O)c4ccccc4)ccc3O[C@H]2[C@H](CO)O1)NCC1CC1 | . | . | / | / | / | . | /
O=C(Nc1ncc(-c2ccccc2)o1)c1cc(-c2ccccc2)on1 | / | / | / | / | / | / | .
CC1OC(CC(=O)O)CC2=C1C(=O)c1c(O)cccc1C2=O (centres undefined) | . | / | . | / | 35 | 33 | .
CCC(=O)NC(c1cc(Cl)c2cccnc2c1O)C1CC1 (centres undefined) | . | . | . | . | . | 58 | 37µM
O=C(c1ccccn1)N1CC[C@H]2[C@H](CO)Nc3ccc(-c4ccccc4)cc3[C@H]21 | . | . | / | / | / | . | /
C=C[C@@H](COC(C)=O)N(C(=O)OC(C)(C)C)S(=O)(=O)c1ccc(Br)cc1 | . | / | / | / | / | / | /
O=C(Nc1nc2ccccc2s1)c1cc(-c2ccccc2)on1 | / | / | / | / | / | / | .
COc1cccc(CNC(=O)COC(=O)c2ccc(C(=O)c3ccccc3)cc2)c1 | . | . | . | / | . | 55 | .
CC(C)n1cnc2cc(NC(=O)c3ccco3)ccc21 | . | . | . | . | . | . | /
COC(=O)c1ccc(NC(=S)NCCCn2ccnc2)cc1 | . | . | . | . | . | . | /
C[C@@H]1CN([C@H](C)CO)S(=O)(=O)c2ccc(C#Cc3ccccn3)cc2O[C@@H]1CN(C)C(=O)C1CC1 | . | . | / | / | / | 51 | .
Cn1c(CCNC(=O)c2ccc(Cl)c(Cl)c2)nnc1SCc1ccc(Cl)c(Cl)c1 | / | . | . | . | . | 60 | .
COc1ccc2c3c([nH]c2c1)[C@@H](CO)N(C(=O)c1ccc(F)cc1)CC31CN(C(=O)NC(C)C)C1 | . | / | / | / | / | / | /
O=C(c1cc(-c2ccccc2)on1)N1CCN(c2ccncc2)CC1 | / | / | / | / | / | / | .

High-throughput results as filed in PubChem.
